Data on eight molecules can be found in ChEMBL document CHEMBL3988442, “University of Dundee, Small-Polar-MMV Screening Library” (2021).

Common to all, as to parameters: scale not given: direction of the effect not stated beside the values
In test [1] the target is Protein translocase subunit SecA (Escherichia coli (strain K12)) (UniProt P10408). Description: Assay to Identify E. coli SecA ATPase Inhibitors. It is filed as functional. To be noted: 30 µM.
For test [2], the target named is T1, Ubiquitin-activating enzyme e1, putative (Leishmania donovani (strain BPK282A1)) (UniProt E9BSI1).
T1 sequence (whole entry): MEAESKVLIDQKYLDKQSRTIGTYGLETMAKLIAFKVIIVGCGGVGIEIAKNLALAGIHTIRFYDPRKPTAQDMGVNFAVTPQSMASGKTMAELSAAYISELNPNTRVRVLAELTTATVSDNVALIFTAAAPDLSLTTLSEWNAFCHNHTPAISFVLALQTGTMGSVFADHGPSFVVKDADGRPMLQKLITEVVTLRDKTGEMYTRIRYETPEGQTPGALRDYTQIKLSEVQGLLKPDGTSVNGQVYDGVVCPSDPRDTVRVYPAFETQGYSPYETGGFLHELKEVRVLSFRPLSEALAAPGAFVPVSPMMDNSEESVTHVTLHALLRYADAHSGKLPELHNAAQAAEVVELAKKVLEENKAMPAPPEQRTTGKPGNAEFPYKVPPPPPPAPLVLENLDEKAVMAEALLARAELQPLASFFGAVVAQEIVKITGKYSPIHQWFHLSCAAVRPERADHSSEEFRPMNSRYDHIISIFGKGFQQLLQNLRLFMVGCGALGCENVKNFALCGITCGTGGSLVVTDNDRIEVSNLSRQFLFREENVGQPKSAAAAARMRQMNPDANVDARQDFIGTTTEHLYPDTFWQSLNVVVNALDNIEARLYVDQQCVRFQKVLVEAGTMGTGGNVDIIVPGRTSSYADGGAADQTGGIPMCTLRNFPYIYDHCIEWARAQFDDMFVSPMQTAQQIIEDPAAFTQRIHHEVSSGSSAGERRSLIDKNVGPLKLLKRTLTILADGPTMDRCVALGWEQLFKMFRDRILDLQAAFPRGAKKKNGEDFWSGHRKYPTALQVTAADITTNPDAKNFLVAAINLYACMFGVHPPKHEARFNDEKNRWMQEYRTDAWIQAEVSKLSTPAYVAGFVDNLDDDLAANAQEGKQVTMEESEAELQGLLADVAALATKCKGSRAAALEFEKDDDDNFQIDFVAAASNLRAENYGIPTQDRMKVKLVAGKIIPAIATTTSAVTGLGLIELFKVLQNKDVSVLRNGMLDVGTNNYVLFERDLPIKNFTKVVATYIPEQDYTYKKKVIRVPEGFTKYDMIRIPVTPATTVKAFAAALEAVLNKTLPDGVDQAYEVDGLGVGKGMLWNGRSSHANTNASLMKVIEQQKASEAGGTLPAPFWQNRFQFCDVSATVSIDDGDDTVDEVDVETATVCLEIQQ
Description: Leishmania donovani Ubiquitin Activating Enzyme (LdE1). To be noted: 30 µM. It is filed as functional.

In test [3] the target is AMP-activated protein kinase, AMPK (Homo sapiens) (UniProt P54646+O43741+P54619+Q9UGJ0+Q9Y478+Q13131+Q9UGI9). Description: AMP-dependent Kinase enzyme assay. An in vitro enzyme assay that detects ADP turnover that is directly proportional to AMPK activity. This uses naive AMPK that is activated during the assay with MK-8722. It is filed as functional. To be noted: 30 µM.

In test [4] the target is Sialic acid-binding Ig-like lectin 9 (Homo sapiens) (UniProt Q9Y336). The test is described as follows: Hs-Siglec9 ALPHAscreen SOP 20170721. Conditions: 10 µM.
For test [5], the system named is Trypanosoma cruzi. Description: Trypanosoma cruzi phosphomannomutase and mannose-1-phosphate guanylyltransferase assay. It is filed as functional. Conditions: 10 µM.
Test [6] has as its target T2, Arginase-2, mitochondrial (Homo sapiens) (UniProt P78540).
T2 sequence (whole entry): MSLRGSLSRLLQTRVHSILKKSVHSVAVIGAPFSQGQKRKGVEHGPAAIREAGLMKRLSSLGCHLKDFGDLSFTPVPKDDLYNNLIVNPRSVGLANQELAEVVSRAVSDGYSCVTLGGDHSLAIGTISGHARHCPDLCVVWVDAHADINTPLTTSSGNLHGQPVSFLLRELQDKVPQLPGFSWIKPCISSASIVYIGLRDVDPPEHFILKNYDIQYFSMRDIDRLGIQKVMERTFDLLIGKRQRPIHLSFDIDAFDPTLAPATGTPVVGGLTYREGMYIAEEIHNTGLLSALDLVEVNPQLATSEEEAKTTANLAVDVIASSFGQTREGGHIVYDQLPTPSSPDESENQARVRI
The test is described as follows: in vitro enzyme assay to detect the production of urea directly proportional to the activity of Arginase II. Further: in the data most compounds retested in dose-response had high values. It is filed as functional. Conditions: 33.3 µM.

Test [7] concerns the target T3, Proteasome subunit beta (Trypanosoma cruzi) (UniProt O96673).
T3 sequence (whole entry): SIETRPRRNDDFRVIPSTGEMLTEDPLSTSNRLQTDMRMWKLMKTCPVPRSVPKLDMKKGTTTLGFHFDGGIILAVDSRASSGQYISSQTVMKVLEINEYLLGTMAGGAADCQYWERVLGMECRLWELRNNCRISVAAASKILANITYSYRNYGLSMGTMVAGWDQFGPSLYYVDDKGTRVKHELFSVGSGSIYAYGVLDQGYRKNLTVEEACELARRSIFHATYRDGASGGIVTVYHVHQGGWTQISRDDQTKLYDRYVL
Description: Trypanosoma cruzi proteasome chymotrypsin-like activity (TcProtChymo) assay. Further: in the data most compounds retested in dose-response had high values. It is filed as functional. Conditions: 9.37 µM.

The species named for test [8] is Homo sapiens. The test is described as follows: To identify inhibition of the IFN signalling (Jak-Stat) pathway via expression of an eGFP reporter gene under the control of an IFN-stimulated response element (ISRE) containing MxA promoter. It is filed as functional. Conditions: 30 µM. (In general: A reporter such as luciferase makes a cellular process visible.)
Test [9] deals with T4, Tyrosyl-tRNA synthetase, putative (Trypanosoma cruzi (strain CL Brener)) (UniProt Q4DSP6).
T4 sequence (whole entry): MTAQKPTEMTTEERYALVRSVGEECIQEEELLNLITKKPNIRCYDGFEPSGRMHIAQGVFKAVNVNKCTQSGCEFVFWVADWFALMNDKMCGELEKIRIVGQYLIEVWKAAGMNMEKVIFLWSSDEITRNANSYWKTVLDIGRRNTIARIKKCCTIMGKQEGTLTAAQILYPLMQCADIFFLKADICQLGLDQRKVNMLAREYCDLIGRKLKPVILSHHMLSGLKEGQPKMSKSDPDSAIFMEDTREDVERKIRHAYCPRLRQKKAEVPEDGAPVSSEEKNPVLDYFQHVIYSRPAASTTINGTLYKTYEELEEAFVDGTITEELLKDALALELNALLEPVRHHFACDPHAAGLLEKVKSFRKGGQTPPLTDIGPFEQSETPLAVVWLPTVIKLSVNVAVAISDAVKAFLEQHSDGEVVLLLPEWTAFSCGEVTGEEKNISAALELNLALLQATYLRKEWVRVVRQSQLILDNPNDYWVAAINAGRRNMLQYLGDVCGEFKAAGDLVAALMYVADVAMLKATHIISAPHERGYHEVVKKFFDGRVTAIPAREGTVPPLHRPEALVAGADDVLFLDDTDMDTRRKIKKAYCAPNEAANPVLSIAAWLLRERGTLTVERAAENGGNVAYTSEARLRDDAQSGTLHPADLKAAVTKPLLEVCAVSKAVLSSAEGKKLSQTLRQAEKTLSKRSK
Description: Trypanosoma cruzi tyrosyl tRNA synthetase (TcYRS) _High Tyrosine SOP. Further: in the data most compounds retested in dose-response had high values. It is filed as functional. Conditions: 30 µM.

For test [10], the target named is T4, Tyrosyl-tRNA synthetase, putative (Trypanosoma cruzi (strain CL Brener)). Description: Trypanosoma cruzi tyrosyl tRNA synthetase (TcYRS) SOP. Format: functional. To be noted: 30 µM.
Test [11] deals with Chromo domain-containing protein 1 (Saccharomyces cerevisiae (strain ATCC 204508 / S288c) (Baker's yeast)) (UniProt P32657). The test is described as follows: ScCHD-1 Enzyme Inhibition Assay. Further: in the data most compounds retested in dose-response had high values. Format: functional. To be noted: 30 µM.

SMILES strings stand for the structures. For some of these results: Results with a measured potency or affinity are listed apart.

Sequence of Chromo domain-containing protein 1 (Saccharomyces cerevisiae (strain ATCC 204508 / S288c) (Baker's yeast)) (P32657 whole entry, the tested form may be a part): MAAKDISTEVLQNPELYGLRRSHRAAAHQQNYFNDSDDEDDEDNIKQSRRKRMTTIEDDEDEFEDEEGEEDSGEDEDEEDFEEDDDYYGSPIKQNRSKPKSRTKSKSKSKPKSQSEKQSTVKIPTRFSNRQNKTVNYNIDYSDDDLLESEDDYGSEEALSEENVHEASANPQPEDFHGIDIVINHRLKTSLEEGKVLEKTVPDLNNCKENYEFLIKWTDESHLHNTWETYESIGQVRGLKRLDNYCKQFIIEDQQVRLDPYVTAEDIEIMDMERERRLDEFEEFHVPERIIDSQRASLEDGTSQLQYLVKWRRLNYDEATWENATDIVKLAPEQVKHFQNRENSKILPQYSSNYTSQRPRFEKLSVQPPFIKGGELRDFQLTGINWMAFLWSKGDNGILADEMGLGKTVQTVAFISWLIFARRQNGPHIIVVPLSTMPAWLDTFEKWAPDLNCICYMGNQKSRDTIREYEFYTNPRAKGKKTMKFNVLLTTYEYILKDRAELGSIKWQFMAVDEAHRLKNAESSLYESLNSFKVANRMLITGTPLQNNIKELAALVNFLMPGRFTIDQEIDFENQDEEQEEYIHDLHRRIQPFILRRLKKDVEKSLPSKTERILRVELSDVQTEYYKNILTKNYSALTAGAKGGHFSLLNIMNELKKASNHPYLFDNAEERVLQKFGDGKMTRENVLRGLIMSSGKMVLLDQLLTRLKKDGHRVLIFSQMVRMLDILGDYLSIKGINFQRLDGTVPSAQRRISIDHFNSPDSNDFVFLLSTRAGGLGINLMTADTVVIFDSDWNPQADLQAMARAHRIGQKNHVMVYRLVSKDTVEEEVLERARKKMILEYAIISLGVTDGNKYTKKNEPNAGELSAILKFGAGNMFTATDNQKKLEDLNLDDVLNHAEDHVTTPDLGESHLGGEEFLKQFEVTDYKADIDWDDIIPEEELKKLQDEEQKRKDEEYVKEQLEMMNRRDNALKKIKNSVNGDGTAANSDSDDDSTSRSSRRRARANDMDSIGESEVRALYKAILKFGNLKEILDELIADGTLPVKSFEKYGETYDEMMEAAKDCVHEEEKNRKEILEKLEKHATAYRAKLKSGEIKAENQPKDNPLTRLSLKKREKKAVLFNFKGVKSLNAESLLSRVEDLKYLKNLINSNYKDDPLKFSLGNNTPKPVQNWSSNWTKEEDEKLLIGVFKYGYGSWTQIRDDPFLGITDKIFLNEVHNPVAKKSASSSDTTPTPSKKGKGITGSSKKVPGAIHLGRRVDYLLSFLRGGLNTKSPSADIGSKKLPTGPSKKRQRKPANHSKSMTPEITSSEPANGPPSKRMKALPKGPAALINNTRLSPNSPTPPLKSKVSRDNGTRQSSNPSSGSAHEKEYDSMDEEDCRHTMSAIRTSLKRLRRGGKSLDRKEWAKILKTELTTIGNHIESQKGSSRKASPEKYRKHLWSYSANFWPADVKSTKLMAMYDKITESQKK
Sequence of Sialic acid-binding Ig-like lectin 9 (Homo sapiens) (Q9Y336 whole entry): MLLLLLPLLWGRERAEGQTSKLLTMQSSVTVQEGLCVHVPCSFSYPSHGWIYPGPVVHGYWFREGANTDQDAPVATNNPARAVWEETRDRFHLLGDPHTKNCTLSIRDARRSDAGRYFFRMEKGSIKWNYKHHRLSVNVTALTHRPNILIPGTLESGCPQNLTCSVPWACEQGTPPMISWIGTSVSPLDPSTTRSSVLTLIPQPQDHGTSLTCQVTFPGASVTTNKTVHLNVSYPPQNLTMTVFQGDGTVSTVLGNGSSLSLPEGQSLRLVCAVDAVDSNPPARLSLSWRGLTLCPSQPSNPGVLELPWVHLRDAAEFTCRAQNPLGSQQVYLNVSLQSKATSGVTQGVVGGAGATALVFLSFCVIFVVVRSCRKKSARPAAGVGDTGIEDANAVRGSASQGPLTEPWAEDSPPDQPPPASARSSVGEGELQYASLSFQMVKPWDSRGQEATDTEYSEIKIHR
Sequence of Protein translocase subunit SecA (Escherichia coli (strain K12)) (P10408 whole entry): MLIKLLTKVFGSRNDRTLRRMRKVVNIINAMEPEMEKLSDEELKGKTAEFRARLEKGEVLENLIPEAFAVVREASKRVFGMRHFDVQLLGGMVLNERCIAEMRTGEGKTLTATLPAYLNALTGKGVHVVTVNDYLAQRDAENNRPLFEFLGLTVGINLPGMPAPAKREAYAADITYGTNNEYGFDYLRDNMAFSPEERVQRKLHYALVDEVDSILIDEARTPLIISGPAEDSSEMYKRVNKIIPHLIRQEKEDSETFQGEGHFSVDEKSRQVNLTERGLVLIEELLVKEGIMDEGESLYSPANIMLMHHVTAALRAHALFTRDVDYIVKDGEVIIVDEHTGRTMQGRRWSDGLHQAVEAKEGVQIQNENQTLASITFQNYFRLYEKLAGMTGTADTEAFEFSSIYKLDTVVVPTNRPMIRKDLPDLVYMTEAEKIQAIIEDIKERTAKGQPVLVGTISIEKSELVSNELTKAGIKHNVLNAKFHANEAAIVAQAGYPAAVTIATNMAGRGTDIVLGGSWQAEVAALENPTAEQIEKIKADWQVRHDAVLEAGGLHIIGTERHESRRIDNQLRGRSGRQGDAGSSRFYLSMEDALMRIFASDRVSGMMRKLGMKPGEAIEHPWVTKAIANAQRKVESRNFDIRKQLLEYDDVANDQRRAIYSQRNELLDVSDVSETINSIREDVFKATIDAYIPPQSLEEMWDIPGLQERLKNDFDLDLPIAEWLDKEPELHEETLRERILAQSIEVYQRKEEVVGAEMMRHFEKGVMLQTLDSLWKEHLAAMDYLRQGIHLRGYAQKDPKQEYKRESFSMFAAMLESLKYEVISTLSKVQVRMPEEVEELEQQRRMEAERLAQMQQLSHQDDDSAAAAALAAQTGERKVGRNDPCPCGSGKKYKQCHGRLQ

For `O=C(CCC1CC1)N1C[C@@H](CN2CCCC2)[C@@H](CO)C1`, the Percent Effect is -2.75% in [1]; 0% in test [2]; 2.73% in [3]; 1.73% in test [4]; -2.46% in test [5]; -8.28% in test [6]. Also, the Percent Effect in test [7] was 3.49%; in [8] it was 4.43%; in [9], 2.15%; in [10] it was 6.17%; in test [11], -2.02%.

Turning to `CCc1nc(CC(=O)N2CCn3c(nnc3C(F)(F)F)C2)cs1`, the Percent Effect in test [1] is -2.58%; in test [2], 0%; in test [3], 6.61%; in [4], 5.79%; in test [5], 0.564%; in test [6], 4.98%. Also, the Percent Effect in [7] was 3.17%; in test [8] it was -25.8%; in test [9], -0.49%; in test [10], 0%; in test [11], -6.79%.

`O=C(C1CCCc2[nH]ncc21)N1CCCC1` (stereo not drawn): the Percent Effect in test [1] is -2.14%; in test [2], -2.7%; in [3] it was 2.45%; in test [4], -7.51%; in [5], -0.0978%; in [6] it was -1.24%. For the same molecule, the Percent Effect in test [7] is 5.92%; in test [8] it was -17.4%; in [9] it was -2.15%; in [10], -6.17%; in [11] it was -2.26%.

As for `O=C(NCC1CCOC1)c1cc(-c2cccc(Cl)c2)on1` (stereo not drawn), the Percent Effect was -3.92% in test [1]; 18.2% in test [2]; 1.45% in [3]; 3.45% in test [4]; 0% in test [5]; 4.27% in [6]. Further, the Percent Effect in test [7] is 16.7%; in test [8], 14.6%; in [9], 5.83%; in [10], 14.6%; in test [11], -5.69%.

As to `O=C([C@H]1CCCO1)N1CCc2ncnc(NC3CC3)c2CC1`, the Percent Effect in test [1] was 1.86%; in test [2], 0%; in test [3], -0.252%; in [4], -2.06%; in [5] it was -5.47%; in test [6] it was 5%. For the same molecule, the Percent Effect in test [7] was 12.4%; in [8], 3.34%; in [9] it was 9.9%; in test [10], 13.4%; in test [11], -4.91%.

For the molecule `Cc1ccsc1[C@@H]1CCN(C(=O)c2cc3ccccc3[nH]2)C[C@H]1O`, the Percent Effect in test [1] is -2.04%; in test [2], -1.39%; in [3], 0.967%; in test [4] it was -5.71%; in [5], -6.51%; in test [6], -0.442%. Besides, the Percent Effect in test [7] was 15.3%; in test [8] it was 12.8%; in [9], -3.16%; in test [10], -2.56%; in test [11], 2.93%.

With `CNC(=O)c1ccc(CN2CCC(N(C)Cc3noc(C)n3)C2)cc1` (stereo not drawn), the Percent Effect in [1] is -2.92%; in [2], 18.2%; in test [3], -3.53%; in test [4], -3.54%; in [5], -2.25%; in test [6], 4.42%. For the same molecule, the Percent Effect is 15.9% in [7]; 22.1% in test [8]; -1.91% in test [9]; 14.1% in [10]; -19.2% in test [11].

With `CN(C)CCN1CCO[C@@H]2CN(C(=O)c3cccs3)CC[C@@H]2C1`, the Percent Effect in test [1] is -2.95%; in test [2], 10.8%; in test [3], 3.88%; in test [4], 2.08%; in test [5] it was -1.27%; in test [6], -1.59%. The Percent Effect is 20.3% in test [7]; 5.44% in [8]; 1.08% in [9]; 12.8% in test [10]; -1.74% in [11].
